Each structure is given as a SMILES string. “And” between values parts separate entries of the source, which are not always exact repeats. Identical values can stand only once. Hit rate of the full screen: of about 16,000 compounds, about 2,600 (16%) were called active. Another 20% or so got no clear call; they are omitted. The call rests on the fitted dose curve; in most records, active means well fitted curve in the direction sought with a large enough effect; inconclusive means small, poorly fitted or top-dose-only effect, or effect the other way; inactive means no such curve, though single readings can be large or run the other way. Only a sample is shown. Where a structure was tested more than once in an assay, its records may differ in their call.
On the % scale 0 is the no-effect control and ±100 the full control effect.

The target of this assay is Cytochrome P450 2D6 (Homo sapiens) (UniProt P10635). Nature of the assay: Cytochrome panel assay with activity outcomes. As to conditions: recombinant CYP, pro-luciferin dealkylation, luminescence, p450-cyp2d6; series mostly up to 57.1 µM.
Sequence of Cytochrome P450 2D6 (Homo sapiens) (P10635 whole entry, looked up): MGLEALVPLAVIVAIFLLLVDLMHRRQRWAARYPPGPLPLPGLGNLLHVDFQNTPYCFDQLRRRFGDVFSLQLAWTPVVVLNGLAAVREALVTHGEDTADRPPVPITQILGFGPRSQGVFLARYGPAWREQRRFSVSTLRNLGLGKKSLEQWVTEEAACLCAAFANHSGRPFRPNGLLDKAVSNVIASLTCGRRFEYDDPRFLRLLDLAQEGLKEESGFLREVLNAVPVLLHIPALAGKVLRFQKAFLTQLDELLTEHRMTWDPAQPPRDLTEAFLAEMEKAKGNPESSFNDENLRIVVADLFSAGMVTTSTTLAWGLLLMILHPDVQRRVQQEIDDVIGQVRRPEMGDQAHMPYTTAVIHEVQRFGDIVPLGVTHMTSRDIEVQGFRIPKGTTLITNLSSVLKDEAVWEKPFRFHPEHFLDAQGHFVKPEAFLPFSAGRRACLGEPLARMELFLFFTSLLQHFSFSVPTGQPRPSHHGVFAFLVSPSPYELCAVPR
For the compound `CN1[C@H](CC(=O)c2ccccc2)CCC[C@H]1C[C@H](O)c1ccccc1`, the half-maximal activity concentration (AC50) (commonly the midpoint of the concentration-response curve, whichever way the signal moves) is 25.1 µM (active).

`CC(C)NC(=O)N1CC2(CCN(C(=O)c3ccncc3)CC2)C1`: the AC50 entry is “inactive”.

As for `CCNc1ncc2nc(-c3cn(C)c4ccccc34)c(=O)n(Cc3cccs3)c2n1`, the AC50 entry is “inactive”.

Turning to `COc1ccc(/C=C2/S/C(=N/N=C3\CC4CCC3(C)C4(C)C)NC2=O)cc1` (stereo unspecified), the AC50 result was “inactive”.

`COc1ccccc1CNc1ncncc1-c1ccccc1Cl`: the AC50 was 2 µM (active).

As to `CCSc1nnc(-c2ccc(Cl)cc2)c2ccccc12`, the AC50 entry was “inactive”.

With `Cc1cc(C)c(O)c(Cc2cccc(Cc3cc(C)cc(C)c3O)c2O)c1`, the activity, negative = inhibition is 12.6% [at 11.4 µM] (inactive).

For `CCOc1ccc(N=C2NC(=O)C(CC(=O)O)S2)cc1` (stereo unspecified), the AC50 result was “inactive”.

Turning to `c1ccc2c(N3CCOCC3)nc(-c3ccoc3)nc2c1`, the AC50 entry was “inactive”.

In the case of `COC(=O)COc1ccc(/C=C2/SC(=O)N(CC(=O)N3CCCC3)C2=O)cc1Br`, the AC50 entry was “inactive”.

As for `COc1ccccc1CN1CC[C@@]2(CCCN(S(C)(=O)=O)C2)C1`, the AC50 is 0.316 µM (active).

Consider `O=C1C(=O)c2ccccc2C(O)=C1C1CCC(c2ccc(Cl)cc2)CC1` (stereo unspecified), for which the AC50 result is “inactive”.

On to `NCc1ccccc1CC(=O)N[C@@H]1C(=O)N2C(C(=O)O)=C(CSc3nnnn3CC(=O)O)CS[C@@H]12`, for which the activity, negative = inhibition was 5.45% [at 25.6 µM] (inactive).

Turning to `Cc1noc(C)c1-c1nc(Nc2ccccc2)c2ccccc2n1`, the AC50 entry was “inactive”.

As to `O=C(NCc1n[nH]c(=S)n1-c1ccccc1)c1ccc(S(=O)(=O)N2CCOCC2)cc1`, the AC50 entry was “inactive”.

For `COc1cc2c(cc1OC)C(C(=O)Nc1cccc(C)n1)C(c1cccnc1)N(C)C2=O` (stereo unspecified), the AC50 entry was “inactive”.

As to `CCNc1ncc2nc(-c3cc(F)cc(F)c3)c(=O)n(C[C@H]3CCCO3)c2n1`, the half-maximal activity concentration (AC50) is 0.158 µM (active).

In the case of `O=C(/C=C/c1ccccc1)N1CCN(Cc2nc3ccccc3c(=O)[nH]2)CC1`, the AC50 result is “inactive”.

Regarding `COc1ccc(C(=O)N2CCC3(CCCN(C(=O)Nc4cccc(C#N)c4)C3)CC2)cc1`, the AC50 entry is “inactive”.

As to `CC(C)Cn1c(=O)n(C)c(=O)c2[nH]cnc21`, the AC50 entry is “inactive”.

On to `CC1(C)Oc2ccc(NC(=O)c3ccco3)cc2O1`, for which the AC50 result was “inactive”.

As for `CCCc1nnc(SCC(=O)N2CCCCC2C)n1CC1CCCO1` (stereo unspecified), the AC50 entry was “inactive”.

Regarding `CCc1cccc2c(C=C(C#N)C#N)cn(CC(=O)N3CCCC3)c12`, the AC50 result is “inactive”.

As for `COc1ccccc1CNc1ncnc2ccc(-c3cccnc3)cc12`, the concentration at half-maximal activity (AC50) was 5.01 µM (active).

With `CC(=O)c1cccc(NC(=O)c2csc(-n3nc(C)cc3C(F)(F)F)n2)c1`, the AC50 result is “inactive”.

On to `Cc1ccccc1C(=O)NN(C)c1nc2ccccc2nc1C(F)(F)F`, for which the AC50 result is “inactive”.

In the case of `CN1CCN(c2ncncc2-c2ccc(C(=O)N(C)C)cc2)CC1`, the AC50 is 0.251 µM (active).

Regarding `COc1ccc(Oc2ncc3nc(CCc4ccccc4)c(=O)n(C4CC4)c3n2)cc1`, the AC50 entry is “inactive”.

Consider `CCOC(=O)c1ccc(S(=O)(=O)Nc2ccc3cn[nH]c3c2)cc1`, for which the AC50 is 12.6 µM (active).

In the case of `Cc1ccccc1NC(=O)CSc1nnc(-c2ccccc2)n1-c1ccccc1`, the half-maximal activity concentration (AC50) was 1.78 µM (active).

For the compound `Cn1c(-c2sccc2OCc2ccccc2)n[nH]c1=S`, the AC50 result is “inactive”.

As for `CCOC(=O)N/N=C/c1ccccc1F`, the AC50 result is “inactive”.

As for `CCCS(=O)(=O)N1CCN(CC2CC=CCC2)CC1` (stereo unspecified), the half-maximal activity concentration (AC50) is 1.12 µM (active).

For `CN1CCN(c2nc3c(c(=O)n(C)c(=O)n3C)n2C)CC1`, the activity, negative = inhibition was 6.17% [at 11.4 µM] (inactive).

In the case of `CCCc1cc2c(=O)c(-c3ccc4c(c3)OCCO4)coc2cc1OC(=O)c1ccco1`, the AC50 entry was “inactive”.

Consider `C/C(Cl)=C\Cn1c(N2CCCC2)nc2c1c(=O)[nH]c(=O)n2C`, for which the AC50 entry was “inactive”.

`CSc1ccccc1NC(=O)CSCc1ccc(C)cc1`: the AC50 was 14.1 µM (active).

Regarding `O=C(NNC(=O)c1ccccc1-n1cccc1)c1ccccc1`, the AC50 entry is “inactive”.

In the case of `COc1cccc(-c2csc(N3CCN(C(=S)Nc4ccccc4)CC3)n2)c1`, the AC50 result was “inactive”.

As for `CCNc1ncc2nc(-c3ccc(Cl)cc3)c(=O)n(Cc3cccc(OC)c3)c2n1`, the AC50 entry was “inactive”.

Regarding `COc1ccc(NC(=O)N(C2CCCCC2)C(C)c2cccnc2)c(OC)c1` (stereo unspecified), the AC50 result was “inactive”.

As to `COC(=O)c1cc(=O)n(C2CC2)c(=NC2CC2)s1`, the AC50 entry was “inactive”.

`CCSc1nc2ccccc2n1C(=O)/C=C\c1ccc(OC)c(OC)c1`: the AC50 entry was “inactive”.

Regarding `COCC(=O)N1CCC2(CC1)CN(C(c1ccccc1)c1ccccc1)C2`, the AC50 was 2.51 µM (active).

For the compound `CN(C)Cc1ccccc1-c1cc(NCc2cccs2)ncn1`, the AC50 was 2 µM (active).

In the case of `Cc1ccc(C)c(NC(=O)Cn2c([N+](=O)[O-])cnc2C)c1`, the AC50 result was “inactive”.

In the case of `Clc1ccc(Sc2cc(N3CCOCC3)nc(-c3ccccc3)n2)cc1`, the AC50 result is “inactive”.

As to `C=CCn1c(C(C)NC(=O)c2ccccc2)n[nH]c1=S` (stereo unspecified), the AC50 result was “inactive”.

Consider `Cc1cc(NC(=O)c2c([N+](=O)[O-])c(C)nn2C)no1`, for which the AC50 entry is “inactive”.

Consider `Clc1ccccc1-c1ccc2ncnc(NCCN3CCOCC3)c2c1`, for which the AC50 is 10 µM (active).

Take `NS(=O)(=O)c1ccc(N=Nc2ncccc2O)cc1`: the activity, negative = inhibition is -13% [at 11.4 µM] (inactive).

With `COc1ccc(-c2nn3cnnc3s2)cc1OC`, the AC50 result is “inactive”.

Take `CN1CCN(c2ncc3nc(-c4cc(F)cc(F)c4)c(=O)n(CCC#N)c3n2)CC1`: the AC50 result is “inactive”.

`CCOc1nc(NCCc2ccc(OC)c(OC)c2)nc(NC(C)(C)CO)n1`: the AC50 entry was “inactive”.

In the case of `CC(=O)OCc1nc2ccccc2s1`, the AC50 entry is “inactive”.

Consider `N#Cc1ccc(C(=O)Nc2ccc(N3CCN(C(=O)c4ccco4)CC3)cc2)c(F)c1`, for which the AC50 entry is “inactive”.

`C/C(CC(=O)NCc1ccco1)=N\NC(=O)Cc1ccc(Cl)cc1`: the AC50 result was “inactive”.

Turning to `Cc1ccc(OCC(O)Cn2c3ccccc3c3ccccc32)cc1` (stereo unspecified), the AC50 is 6.31 µM (active).

With `CNc1cc(CSC)nc(SCc2ccc(Cl)c(Cl)c2)n1`, the concentration at half-maximal activity (AC50) is 28.2 µM (active).

Consider `O=c1cnc2cnc(Nc3ccccc3)nc2n1Cc1cccs1`, for which the AC50 entry is “inactive”.

As to `CS(=O)(=O)N1CCC2(CCN(c3ccccc3)CC2)CC1`, the AC50 result is “inactive”.

On to `CCN1CCN(CCCNC(=O)C(NC(=O)C2CCC(C)CC2)C(C)C)CC1` (stereo unspecified), for which the AC50 entry is “inactive”.

In the case of `COc1ccc(-n2c(=O)[nH]cc(C(=O)Nc3ccc4c(c3)OCCO4)c2=O)cc1`, the AC50 result is “inactive”.

In the case of `CCOC(=O)c1cc2c(=O)n3ccccc3nc2n(CCCOC)c1=NC(C)=O`, the AC50 result was “inactive”.

As to `O=C(OC(C(=O)NC1CCCC1)c1ccncc1)C1=Cc2ccccc2OC1` (stereo unspecified), the AC50 entry was “inactive”.

In the case of `Cc1cc(NC(=O)CCN2C(=O)C3C4CCC(C4)C3C2=O)c(C)cc1Br` (stereo unspecified), the AC50 entry is “inactive”.

Turning to `CC(C)CCNC(=S)NC1CCCC1`, the AC50 result was “inactive”.

For `Cc1cccc(NC(=S)N/N=C/c2ccc([N+](=O)[O-])s2)c1`, the AC50 result is “inactive”.

Turning to `COc1ccccc1-c1ccc2ncnc(N3CCOCC3)c2c1`, the AC50 result was “inactive”.

Take `CNc1nc(-c2cccc(NS(C)(=O)=O)c2)nc2ccccc12`: the AC50 result was “inactive”.

For the compound `Cc1ccc(C(C(=O)NC2CCCCC2)N(CC2CCCO2)C(=O)CNC(=O)c2cccs2)cc1` (stereo unspecified), the concentration at half-maximal activity (AC50) is 10 µM (active).

With `Cc1cccc(NC(=O)c2cc(=O)c3ccccc3o2)n1`, the AC50 result was “inactive”.

With `CC(C)(C)c1ccc(OCC(=O)NNC(=O)CCc2ccccc2)cc1`, the AC50 result was “inactive”.

Regarding `Cc1c(-c2ccccc2)oc2c(C(=O)OCCN3CCCCC3)cccc2c1=O`, the AC50 is 7.94 µM (active).

Consider `CC1=C(C(=O)OCc2ccccc2)C(c2cccnc2)c2c(n(C)c(=O)n(C)c2=O)N1` (stereo unspecified), for which the AC50 entry was “inactive”.

In the case of `COC(=O)N1CCC2(CC1)CCN(c1ccccc1)CC2`, the AC50 result was “inactive”.

Turning to `CN(C)c1ccc(/C=N\NC(=O)c2cnc3ccccc3c2)cc1`, the activity, negative = inhibition was 5.04% [at 11.4 µM] (inactive).

Turning to `N#C/C(=C\c1cccs1)C(=O)NCC1CCCO1` (stereo unspecified), the AC50 result is “inactive”.

`C[C@@H]1CCC[C@H](C)N1`: the AC50 entry was “inactive”.

As to `CC(=O)OC[C@@H]1O[C@H](C/C=N\O[C@@H](C)c2cc(-c3c(C)cc(C)cc3C)no2)C=C[C@@H]1OC(C)=O`, the activity, negative = inhibition was -0.786% [at 11.4 µM] (inactive).

Consider `CCn1c(SCC(=O)c2ccccc2)nnc1-c1cccs1`, for which the concentration at half-maximal activity (AC50) is 14.1 µM (active).

Regarding `O=c1nc2ccccc2c2n1C[C@H](CN1CCN(c3ccccc3)CC1)N2`, the AC50 entry is “inactive”.

For the compound `O=C1CCCC=C1[C@@H](O)CCOC(c1ccccc1)(c1ccccc1)c1ccccc1`, the activity, negative = inhibition was -20.1% [at 11.4 µM] (inactive).

For `COCC(=O)Nc1ccc(-c2cn3cccnc3n2)cc1`, the AC50 result is “inactive”.

For `O=c1[nH][nH]c(C(F)(F)F)c1C=Nc1ccccc1`, the AC50 entry was “inactive”.

`O=C(Nc1cccc(OC(=O)c2ccco2)c1)c1ccco1`: the AC50 entry is “inactive”.

For the compound `COc1cccc(Cn2c(=O)c(-c3ccc(Cl)cc3)nc3cnc(N4CCN(C)CC4)nc32)c1`, the AC50 result is “inactive”.

As to `C[C@]12CC3CC(N)(C1)C[C@@](C)(C3)C2`, the concentration at half-maximal activity (AC50) result was “inactive and 316 nM (active)”.

With `O=C(c1cnccn1)N1CCC[C@@]2(CCN(Cc3ccncc3)C2)C1`, the AC50 entry is “inactive”.

Consider `O=C(O)Cc1cc2ccccc2nc1C(=O)O`, for which the AC50 result was “inactive”.

In the case of `O=[N+]([O-])c1ccc(N2CCCCC2)c(Cl)c1N1CCCCC1`, the AC50 result was “inactive”.

Regarding `CCOc1cc(S(=O)(=O)N(Cc2ccccc2)Cc2ccccc2)c(OCC)cc1-n1cnnn1`, the AC50 result was “inactive”.

Turning to `CCOC(=O)c1cnc(SCCc2ccccc2)nc1N`, the AC50 was 2 µM (active).

Regarding `COc1ccc(-c2cc(C3CCN(c4ccc(C(C)=O)cc4[N+](=O)[O-])CC3)[nH]n2)cc1`, the AC50 entry is “inactive”.

Turning to `N#Cc1cccc(-c2ccc3ncnc(N4CCNCC4)c3c2)c1`, the AC50 entry was “inactive”.

For the compound `CCn1ncc(/C=C/C(=O)NCc2cn(C)nc2C)c1C`, the AC50 result was “inactive”.

Values taken from PubChem BioAssay AID1851 (National Center for Advancing Translational Sciences (NCATS), 2009).
